Source: PubChem BioAssay (EPA / NIEHS)
A structure can be active in one record and inactive in another. Calls of active or inactive are those of the source. How the source made its calls: active means hit-call score of the fitted dose curve at least 0.9, where 1 is the maximum; inactive means score below 0.9.

Read-out: Lipoprotein lipase (LPL), LPL (gene 4023)
Test: LTEA_HepaRG_LPL: Life Technologies and Expression Analysis (LTEA) Assay for Lipoprotein lipase (LPL) using HepaRG (AID 2283515)
Conditions: mRNA level, 48 h; actives raise or lower the signal
Method: LTEA_HepaRG is a cell based, multiplexed-readout assay that uses HepaRG, a human liver cell line, with measurements taken at 48 hours after chemical dosing on a 96-well plate.LTEA_HepaRG_LPL is one of 102 assay component(s) measured in the LTEA HepaRG cell culture assay. It is a marker of Steatosis.Data from the assay component LTEA_HepaRG_LPL was analyzed into 1 endpoint. This assay endpoint, LTEA_HepaRG_LPL, was analyzed with bidirectional fitting relative to DMSO as the negative control and baseline of activity. Using a type of inducible reporter, measures of mRNA induction for gain or loss-of-signal activity can be used to understand regulation of transcription factor activity. To generalize the intended target to other relatable targets, this assay endpoint is annotated to the esterase intended target family, where the subfamily is lipase.
A total of 1060 chemcials from the ToxCast library were tested in eight-point concentration-response experiments. Cell culture and cytotoxicity assays were conducted at Thermo Fisher Scientific's Custom Services facility (Madison, WI). A single lot of human HepaRG cells (Thermo Fisher Scientific, Frederick, MD) was used for the cell culture experiments. 96-well format collagen type I coated plates of human HepaRG cells were prepared using established methods. Briefly, cryopreserved HepaRG cells were thawed, plated at a density of approximately 100,000 cells/well in HepaRG Thaw, Plate, and General Purpose media (HPRG770, Thermo Fisher Scientific), and incubated for 48 hours. 0.5% DMSO was selected as vehicle control to balance the requisite need of DMSO in HepaRG cultures to maintain differentiation (for example, baseline metabolism, proportions of hepatocytes vs. cholangiocytes), while enabling further hepatic receptor pathway activation (for example, PXR and CAR) in response to chemical exposure. 48 hours after plating, the culture medium was replaced with HepaRG Serum-Free Incudtion Media. Cells were exposed to each test chemical in duplicate and maintained in CO2 incubators for another 48 hours. Chemical plates were thawed to room temperature and 200x concentrations of treatment groups were prepared. 8-point conentration-reponse curves were made with the highest exposure at 100 uM, followed by half-log dilutions, all in 0.5% DMSO. Each test plate contained variouse controls, induction positive controls (1mM phenobarbital), cytotoxicity positive controls ([…] aflatoxin B1), vehicle controls (0.5% DMSO), and total lysis controls (0.5% DMSO). Cell morphology images were taken using an Essen IncuCyte FLR automated microscope, with six 96-well plates imaged in about 24 minutes. Images were captured and exported and JPEG files. Spent culture media was transfered to black-well plates for the LDH assay, and remaining media was sorted at -80 C for later use. Cells were treated with RLT buffer and frozen until shipped for gene expression analysis. Total RNA was isolated from the cell suspension in 75 uL of Buffer RLT (Qiagen, Germantown, MD 20874) by Quintiles/Expression Analysis (Durham, NC) using a custom isolation procedure. Total RNA from each plate well was transferred to a preamplification plate. Fluidigm's 96.96 Dynamic ArrayTM (Fluidigm, Amsterdam, the Netherlands) technology was used for gene expression analyses by quantitative reverse transcription polymerase chain reaction (qRT-PCR, performed by Quintiles/Expression Analysis, Durham, NC)89. Standard TaqManTM Assays (Applied Biosystems/ThermoFisher Scientific, Foster City, CA) were used to assess the expression of 93 genes selected based on their selectivity and sensitivity to important hepatic receptors known to be modulated by environmental chemicals; importance in human hepatocyte functionality; and hepatotoxicity. […]

SMILES | outcome | AC50
O=c1[nH]c(=O)[nH]c(=O)[nH]1 | inactive | 
O=[N+]([O-])c1ccc(O)c([N+](=O)[O-])c1 | inactive | 
CCOP(=S)(OCC)SCSP(=S)(OCC)OCC | inactive | 
CC(C)(OO)c1ccccc1 | inactive | 
Cc1ccccc1N | inactive | 
O=C1C2(Cl)C3(Cl)C4(Cl)C(Cl)(Cl)C5(Cl)C3(Cl)C1(Cl)C5(Cl)C24Cl (configuration not stated) |  | 91.9 µM (active)
CC12CC1(C)C(=O)N(c1cc(Cl)cc(Cl)c1)C2=O (configuration not stated) | inactive | 
Cn1sc(Cl)cc1=O | inactive | 
O=C(O)C(F)(F)C(F)(F)C(F)(F)C(F)(F)C(F)(F)C(F)(F)F | inactive | 
CCC(=O)C(CC(C)N(C)C)(c1ccccc1)c1ccccc1 (configuration not stated) | inactive | 
CCOP(=S)(OCC)Oc1nc(Cl)c(Cl)cc1Cl | inactive | 
CC(C)(C)c1cc(O)ccc1O | inactive | 
NC(=O)O | inactive | 
CC(=O)[O][Hg][c]1ccccc1 |  | 29.3 µM (active)
O=C(O)C(F)(F)C(F)(F)C(F)(F)C(F)(F)C(F)(F)C(F)(F)C(F)(F)C(F)(F)C(F)(F)C(F)(F)F |  | 47.8 µM (active)
C=CC(=O)OCCCCCC(C)C | inactive | 

SMILES | outcome | AC50
ClC1(Cl)C2(Cl)C3(Cl)C4(Cl)C(Cl)(Cl)C5(Cl)C3(Cl)C1(Cl)C5(Cl)C24Cl (configuration not stated) | inactive | 
ClCC(Cl)CCl | inactive | 
O=C(Nc1ccc2[nH]ccc2c1)c1cc2cc(F)ccc2n1Cc1cccc(F)c1 |  | 19.9 µM (active)
C[C@]12CCC(=O)C[C@@H]1CC[C@@H]1[C@@H]2CC[C@]2(C)[C@@H](O)CC[C@@H]12 | inactive | 
C=C(C)C(=O)[O][Sn]([CH2]CCC)([CH2]CCC)[CH2]CCC |  | 6.44 µM (active)
CCCCCCCCc1ccc(O)cc1 | inactive | 
O=C(O)C(Cl)(Cl)Cl | inactive | 9.92 µM (active)
C[C@@H]1C[C@@H]([C@H](O)CC2CC(=O)NC(=O)C2)C(=O)[C@@H](C)C1 |  | 92.2 µM (active)
CCN1CCC2(CC1)COc1cc3c(cc12)N(C(=O)c1ccc(-c2ccc(-c4nnc(C)o4)cc2C)cc1)CC3 |  | 32.7 µM (active)
Oc1cccc2cccnc12 | inactive | 
CCC(C)(C)c1ccc(O)c(C(C)(C)CC)c1 | inactive | 
CN(C)N=O | inactive | 
CC(C)(c1ccccc1)c1ccc(O)c(C(C)(C)c2ccccc2)c1 | inactive | 
COc1cc(-c2ccc(N)c(OC)c2)ccc1N | inactive | 
CC(C)(C)CC(C)(C)c1ccc(O)cc1 | inactive | 
